# G9a inh: qHTS Assay for Inhibitors of Histone Lysine Methyltransferase G9a. Histone-lysine N-methyltransferase EHMT2 (Homo sapiens), Q96KQ7. G9a H3K9 monomethylation, AlphaScreen, 2 h. Potency, µM (highest dose often 102 µM), without a hit: at the top dose activity, negative = inhibition, actives largely listed as inhibitors. actives 8.8% (n = 350,000). AID 504332, 2011; also: % is scaled to controls: 0 for no effect and ±100 for the full control effect; nearly all actives have a fitted effect of over 75% in size
#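 Chemiluminescent proximity detection of H3K9 monomethylation, read after 10 min bead incubation in the dark. Reaction: 20 nM G9a, 500 nM biotin-H3K9 peptide, 20 uM SAM cofactor, 2 h, room temperature, following 15 min enzyme-compound preincubation.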
# VDR inh: Inhibitors of the vitamin D receptor (VDR): qHTS; Vitamin D3 receptor (Homo sapiens), P11473; VDR-SRC2-3 peptide fluorescence polarization, 2 h; Potency, µM, for inactives: max response, negative = inhibition, hits mostly inhibitors; actives 0.93% (n = 400,000); AID 504847, 2011; also: % is scaled to controls: 0 for no effect and ±100 for the full control effect
#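 Fluorescence polarization assay measuring small-molecule disruption of VDR binding to the coregulator peptide SRC2-3. Compounds were pin-transferred (23 nl) into the reagent mix and incubated 2 h at room temperature before reading.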
# JMJD2A Tudor: qHTS Assay for Inhibitors of JMJD2A-Tudor Domain. Lysine-specific demethylase 4A (Homo sapiens), O75164. AlphaScreen JMJD2A-Tudor / H3K4me3 peptide binding. Potency, µM (top dose mostly 114 µM), inactives show top-dose activity change, negative = inhibition, usual class: inhibitors. actives 4.4% (n = 390,000). AID 504339, 2011; also: % is scaled to controls: 0 for no effect and ±100 for the full control effect; nearly all actives have a fitted effect of over 50% in size
# PLK1 PBD block: qHTS for Inhibitors of PLK1-PDB (polo-like kinase 1 - polo-box domain): Primary Screen; Serine/threonine-protein kinase PLK1 (Homo sapiens), P53350; Plk1 PBD binding of FITC phosphopeptide, fluorescence polarization; Potency, µM, without a hit: max response, negative = inhibition, usual class: inhibitors; actives 2.8% (n = 360,000); AID 720504, 2013; also: series mostly up to about 57 µM; % is scaled to controls: 0 for no effect and ±100 for the full control effect; nearly all actives have a fitted effect of over 65% in size
# Target sequence (P53350 whole entry, looked up, the tested form may be a part): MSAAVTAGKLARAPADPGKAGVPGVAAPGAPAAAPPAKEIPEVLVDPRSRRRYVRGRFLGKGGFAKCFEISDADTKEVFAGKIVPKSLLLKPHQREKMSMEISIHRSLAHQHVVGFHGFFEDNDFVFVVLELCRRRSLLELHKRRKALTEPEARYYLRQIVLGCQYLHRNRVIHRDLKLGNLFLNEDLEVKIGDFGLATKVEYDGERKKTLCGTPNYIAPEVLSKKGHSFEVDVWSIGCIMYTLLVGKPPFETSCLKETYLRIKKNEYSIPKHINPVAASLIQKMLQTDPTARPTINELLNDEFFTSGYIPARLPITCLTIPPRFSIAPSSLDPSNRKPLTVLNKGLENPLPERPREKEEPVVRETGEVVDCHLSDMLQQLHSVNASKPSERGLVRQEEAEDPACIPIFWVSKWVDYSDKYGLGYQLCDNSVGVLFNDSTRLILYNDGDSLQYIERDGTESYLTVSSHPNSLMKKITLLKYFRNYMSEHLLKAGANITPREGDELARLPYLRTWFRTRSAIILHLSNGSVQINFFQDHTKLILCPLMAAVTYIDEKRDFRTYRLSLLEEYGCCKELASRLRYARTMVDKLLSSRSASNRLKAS
# BAZ2B inh: qHTS Assay for Inhibitors of BAZ2B; actives 4.4% (n = 360,000); AID 504333, 2011; Potency, µM (doses to about 114 µM), for the others: at the highest dose activity change, negative = inhibition, most hits filed as inhibitors; AlphaScreen BAZ2B-H3K14Ac peptide displacement; also: % is scaled to controls: 0 for no effect and ±100 for the full control effect; nearly all actives have a fitted effect of over 60% in size
#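 In this displacement format the biotinylated H3(5-23) peptide acetylated at Lys14 serves as ligand at 50 nM, with BAZ2B at 50 nM in PBS pH 7.4 containing 0.01% Tween-20. Donor and acceptor beads are 10 ug/mL final.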
# HP1b binding inh: HTS for Inhibitors of HP1-beta Chromodomain Interactions with Methylated Histone Tails. AlphaScreen HP1-beta / biotin-H3K9me3 peptide binding. actives 0.56% (n = 390,000). AID 540317, 2011. Potency, µM (top dose mostly 114 µM), without a hit: top-dose activity change, negative = inhibition, actives largely listed as inhibitors; also: nearly all actives have a fitted effect of over 70% in size
#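 AlphaScreen: HP1-beta (50 nM) preformed 30 min with biotin-H3(1-18)K9me3 peptide (50 nM) in PBS pH 7.4, 0.01% Tween-20. Compound added for 30 min at RT, then streptavidin donor/nickel chelate acceptor beads (10 ug/mL) for 30 min.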
# * marks the source's active call; other numbers are inactive results; ? = inconclusive; / = no result given; [ ] = another dose, or the depositor's remark. In the library only some 11% were active in any assay of this set; here they are far more common. Calls follow the shape of the dose curve; as a rule, active = well fitted curve in the direction sought with a large enough effect; inconclusive = small, poorly fitted or top-dose-only effect, or another doubt; inactive = no such curve, though single readings can be large; an effect the other way counts as inactive or inconclusive. Potency is read from the fitted curve at half-maximal effect.
SMILES,G9a inh,VDR inh,JMJD2A Tudor,PLK1 PBD block,BAZ2B inh,HP1b binding inh
O=S1(=O)N=C(Oc2ccccc2)c2ccccc21,-1.6%[59 µM],15.6%,89.1µM*,-9.9%,5.9%,9.9%
Cc1ccc(NCc2nc3ccccc3n2CCOc2ccccc2)cc1,2.24µM*,-6.7%,15.8µM*,-14.9%,22.4µM*,-23.2%
Nc1nnc(SCC(=O)Nc2cccc(S(=O)(=O)N3CCCCC3)c2)s1,?,14.6%,-18.2%,-15.3%,2.4%,30.0%
COc1ccc(C=CC(=O)c2ccc(OCc3ccccc3)c(OC)c2)cc1OC,/,/,/,6.4%,/,/
Cc1nn(-c2ccccc2)c(OC(=O)c2cccs2)c1S(=O)(=O)c1ccccc1,10.5%[12.7 µM],5.8%,-2.6%,-8.5%,-31.2%,44.7%
Cc1cccc(CN2C(=O)CCSc3ccc(Cl)cc32)c1,42.4%,-17.3%,-18.5%[11.4 µM],26.7µM*,26.6%,28.5%
O=C(O)c1cccc(Nc2ccc([N+](=O)[O-])c3nonc23)c1,70.8µM*,10.1%,-12.0%,8.5%,?,?
Cc1ccc(S(=O)(=O)/N=C2/NC(=O)/C(=C\c3ccccc3)S2)cc1,/,79.4µM*,-30.1%,23.8µM*,/,-4.6%
COc1ccccc1NC(=O)c1cc(-c2ccc(C)o2)nc2ccccc12,39.8µM*,-6.1%,-9.7%,-13.5%,-11.5%,4.2%
CCOc1ccc(CNc2ccc3c(c2)ncn3C(C)(C)C)cc1,79.4µM*,-14.2%,?,-0.6%,?,-30.8%
Cc1sc2nc(SCC(=O)Nc3ccc(S(N)(=O)=O)cc3)[nH]c(=O)c2c1C,5.8%,3.4%,-11.0%,-13.0%,-29.5%,16.8%
CCOC(=O)C1(C)CCCN(C(=O)c2c(-c3ccccc3)noc2C)C1 (stereo not given),/,/,/,-9.5%,/,/
CC(C)(C)c1cc(CCC(=O)NNC(=O)c2ccco2)cc(C(C)(C)C)c1O,24.1%[59 µM],-16.7%,-8.9%[57.1 µM],-11.7%,?,52.9%
CCOC(=O)N1CCN(c2cc(NCCO)c([N+](=O)[O-])c3nonc23)CC1,17.3%,1.7%,-13.9%,0.6%,-6.8%,11.4%
CN(CCCn1ccc(NC(=O)OCc2ccccc2)nc1=O)CCc1ccccn1,/,/,/,6.9%,/,/
Cc1ccc(C)c(NC(=O)CCc2ccc(S(=O)(=O)NC3CCCCC3)cc2)c1,5.3%,-8.4%,-26.0%[11.4 µM],6.7µM*,7.8%,-11.2%
Cc1ccc2c(c1)C(=O)C(=O)N2CC1COc2ccccc2O1 (stereo not given),50.1µM*,70.8µM*,?,?,?,?
CCS(=O)(=O)N1CCN(c2nc(-c3ccccc3)cs2)CC1,12.6µM*,2.4%,-34.6%,-21.1%,-13.7%,-8.9%
O=C(NCc1ccc(Cl)c(Cl)c1)c1cc(C2CCCCN2C(=O)c2ccccc2)on1 (stereo not given),/,/,/,-11.0%,/,/
Clc1ccc(C2=C3CCCCn4c(-c5ccccc5)c[n+](c43)C2)cc1,14.1µM*,-4.0%,?,-14.1%,50.1µM*,1.7%
CCn1c(/C=C/c2ccccc2Cl)nc2ccccc2c1=O,-28.5%[2.33 µM],3.3%,-6.8%,-7.2%,-3.6%,63.9%
C=CCn1c(-c2cccnc2)n[nH]c1=S,44.7µM*,-7.4%,20µM*,0.7%,-28.3%,43.9%
O=c1[nH]c2cc3c(cc2cc1CN(Cc1nnnn1CC1CCCO1)C1CCCC1)OCO3 (stereo not given),12.6µM*,-11.3%,-4.1%,-9.7%,-7.6%,14.2%
COCc1nnc(NC(=O)C2CC(=O)N(CCc3ccc(F)cc3)C2)s1 (stereo not given),39.8µM*,-6.5%,-7.7%,?,?,-29.0%
CN(C)c1ccc(NC(=O)Nc2ccc3c(c2)c(=O)n(C)n3-c2ccccc2)cc1,/,/,/,-7.7%,/,/
SMILES,G9a inh,VDR inh,JMJD2A Tudor,PLK1 PBD block,BAZ2B inh,HP1b binding inh
CC(=O)C1=C(c2ccccc2)NC(=O)NC1c1ccccc1 (stereo not given),/,11.2%,-11.8%,-4.7%,11.3%,35.9%
Cn1c(-c2sccc2OCc2ccccc2)n[nH]c1=S,2.82µM*,8.2%,3.16µM*,-7.5%,56.2µM*,?
COc1ccc(C(=O)/C=C/c2ccc(OCc3ccccc3)cc2)cc1CSCC(=O)O,55.7%,?,56.2µM*,23.8µM*,-6.2%,-16.6%
Cc1nc(C(=O)O)cc2c1[nH]c1ccccc12,12.0%[12.7 µM],8.5%,79.4µM*,-3.6%,50.1µM*,67.0%
Cc1c(NC(=O)COC(=O)CCC(=O)c2ccc(Cl)cc2)c(=O)n(-c2ccccc2)n1C,2.2%,?,-24.8%[11.4 µM],16.8µM*,-8.2%,-15.9%
CCOc1ccc(C(=O)CSc2nnc3cc(C)c4ccccc4n23)cc1,2.1%[59 µM],4.4%,-4.0%,/,-4.8%,67.7%
Nc1c(-c2nc(-c3ccccc3)no2)nnn1CC(=O)Nc1cccc(F)c1,?,1.0%,?,/,-21.2%,24.3%
CCOc1cccc(/C=N/NC(=S)Nc2ccccc2[N+](=O)[O-])c1O,3.1%,-13.9%,?,0.5%,11.2µM*,8.6%
Cc1nc2ccc(S(=O)(=O)N(CC(=O)Nc3cccc(F)c3)Cc3ccccc3)cc2s1,-2.6%[59 µM],8.7%,-11.5%,/,1.4%,8.1%
COc1ccc(/C=C/c2nc(S(=O)(=O)c3ccccc3)c(NCCCN(C)C)o2)cc1OC,79.4µM*,12.6%,-8.2%,?,-6.4%,63.4%
O=C(Cc1ccccc1)N(Cc1cccnc1)c1nc2c(F)cc(F)cc2s1,7.4%[59 µM],-4.1%,-21.8%,/,-10.1%,0.7%
O=c1oc2cc([N+](=O)[O-])ccc2nc1/C=C(\O)c1cccc(Br)c1,20µM*,-10.3%,?,-11.3%,?,14.1%
Cc1[nH]c2ccccc2c1C(C#N)(C#N)C1C(=O)c2ccccc2C1=O,-111.2%[12.7 µM],-25.4%,12.6µM*,?,7.94µM*,11.2µM*
